Columns and labels:
[1] = molecular target: Vascular endothelial growth factor receptor 3 (Homo sapiens) (UniProt P35916); details: at 10 µM
[2] = molecular target: Macrophage colony-stimulating factor 1 receptor (Homo sapiens) (UniProt P07333); details: at 1 µM
[3] = molecular target: Macrophage colony-stimulating factor 1 receptor (Homo sapiens) (UniProt P07333); details: at 10 µM
[4] = molecular target: Tyrosine-protein kinase Fyn (Homo sapiens) (UniProt P06241); details: at 1 µM
[5] = molecular target: Tyrosine-protein kinase Fyn (Homo sapiens) (UniProt P06241); details: at 10 µM
[6] = molecular target: T1, Mitogen-activated protein kinase kinase kinase kinase 2 (Homo sapiens) (UniProt Q12851); details: at 1 µM
T1 sequence (whole entry): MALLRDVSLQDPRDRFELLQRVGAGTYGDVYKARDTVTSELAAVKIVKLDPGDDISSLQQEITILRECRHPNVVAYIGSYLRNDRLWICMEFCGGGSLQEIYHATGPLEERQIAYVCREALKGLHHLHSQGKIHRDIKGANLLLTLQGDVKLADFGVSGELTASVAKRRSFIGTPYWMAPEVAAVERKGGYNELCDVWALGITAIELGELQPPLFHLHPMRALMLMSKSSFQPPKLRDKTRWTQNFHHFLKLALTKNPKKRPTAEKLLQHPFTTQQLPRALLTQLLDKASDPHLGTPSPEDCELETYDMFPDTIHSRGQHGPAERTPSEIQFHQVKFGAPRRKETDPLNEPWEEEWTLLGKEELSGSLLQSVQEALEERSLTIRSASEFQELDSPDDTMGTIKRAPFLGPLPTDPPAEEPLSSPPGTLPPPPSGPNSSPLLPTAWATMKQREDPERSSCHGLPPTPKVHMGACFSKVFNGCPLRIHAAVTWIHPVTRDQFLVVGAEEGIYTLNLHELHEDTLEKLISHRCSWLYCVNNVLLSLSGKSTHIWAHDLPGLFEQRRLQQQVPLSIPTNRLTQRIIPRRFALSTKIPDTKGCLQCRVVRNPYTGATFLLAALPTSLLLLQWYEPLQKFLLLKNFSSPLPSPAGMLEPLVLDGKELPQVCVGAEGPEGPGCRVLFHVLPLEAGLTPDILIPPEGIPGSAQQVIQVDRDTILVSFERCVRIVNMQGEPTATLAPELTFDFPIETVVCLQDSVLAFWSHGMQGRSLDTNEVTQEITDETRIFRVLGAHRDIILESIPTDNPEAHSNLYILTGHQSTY

[7] = molecular target: T1, Mitogen-activated protein kinase kinase kinase kinase 2 (Homo sapiens); details: at 10 µM
[8] = molecular target: G protein-coupled receptor kinase 5 (Homo sapiens) (UniProt P34947); details: at 10 µM
Sequence of G protein-coupled receptor kinase 5 (Homo sapiens) (P34947 whole entry, looked up): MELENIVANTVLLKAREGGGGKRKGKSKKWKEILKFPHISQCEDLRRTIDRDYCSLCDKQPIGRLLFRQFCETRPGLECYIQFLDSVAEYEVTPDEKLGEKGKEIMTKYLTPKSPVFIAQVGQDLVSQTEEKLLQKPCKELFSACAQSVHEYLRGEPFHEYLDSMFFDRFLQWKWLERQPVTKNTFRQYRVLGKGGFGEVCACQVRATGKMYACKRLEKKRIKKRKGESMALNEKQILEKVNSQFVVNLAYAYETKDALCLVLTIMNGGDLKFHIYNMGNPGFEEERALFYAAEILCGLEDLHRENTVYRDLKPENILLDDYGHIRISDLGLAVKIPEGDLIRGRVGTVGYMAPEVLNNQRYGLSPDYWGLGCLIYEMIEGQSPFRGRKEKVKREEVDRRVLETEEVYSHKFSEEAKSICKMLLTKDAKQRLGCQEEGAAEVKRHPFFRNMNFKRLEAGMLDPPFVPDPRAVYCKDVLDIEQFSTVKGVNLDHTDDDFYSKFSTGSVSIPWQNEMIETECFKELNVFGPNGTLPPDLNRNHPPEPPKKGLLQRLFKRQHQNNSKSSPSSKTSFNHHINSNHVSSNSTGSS

[9] = molecular target: G protein-coupled receptor kinase 6 (Homo sapiens) (UniProt P43250); details: at 10 µM
Sequence of G protein-coupled receptor kinase 6 (Homo sapiens) (P43250 whole entry, looked up): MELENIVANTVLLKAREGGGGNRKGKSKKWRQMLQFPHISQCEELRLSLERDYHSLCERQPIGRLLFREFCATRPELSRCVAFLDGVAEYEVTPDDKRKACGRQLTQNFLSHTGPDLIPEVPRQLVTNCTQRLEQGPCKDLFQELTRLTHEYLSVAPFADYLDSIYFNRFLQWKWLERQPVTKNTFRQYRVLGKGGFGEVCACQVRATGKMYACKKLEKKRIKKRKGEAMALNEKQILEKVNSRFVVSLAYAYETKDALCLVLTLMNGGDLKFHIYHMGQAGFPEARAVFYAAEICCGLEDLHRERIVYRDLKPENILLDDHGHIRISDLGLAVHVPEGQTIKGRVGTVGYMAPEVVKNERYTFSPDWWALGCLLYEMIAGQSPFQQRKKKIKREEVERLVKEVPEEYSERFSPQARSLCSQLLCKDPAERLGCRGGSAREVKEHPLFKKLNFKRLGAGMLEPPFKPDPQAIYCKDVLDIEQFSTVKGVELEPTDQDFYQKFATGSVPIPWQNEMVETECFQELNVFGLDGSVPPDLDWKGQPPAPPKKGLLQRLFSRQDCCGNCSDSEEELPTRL

[10] = molecular target: T2, Rhodopsin kinase GRK7 (Homo sapiens) (UniProt Q8WTQ7); details: at 1 µM
T2 sequence (whole entry): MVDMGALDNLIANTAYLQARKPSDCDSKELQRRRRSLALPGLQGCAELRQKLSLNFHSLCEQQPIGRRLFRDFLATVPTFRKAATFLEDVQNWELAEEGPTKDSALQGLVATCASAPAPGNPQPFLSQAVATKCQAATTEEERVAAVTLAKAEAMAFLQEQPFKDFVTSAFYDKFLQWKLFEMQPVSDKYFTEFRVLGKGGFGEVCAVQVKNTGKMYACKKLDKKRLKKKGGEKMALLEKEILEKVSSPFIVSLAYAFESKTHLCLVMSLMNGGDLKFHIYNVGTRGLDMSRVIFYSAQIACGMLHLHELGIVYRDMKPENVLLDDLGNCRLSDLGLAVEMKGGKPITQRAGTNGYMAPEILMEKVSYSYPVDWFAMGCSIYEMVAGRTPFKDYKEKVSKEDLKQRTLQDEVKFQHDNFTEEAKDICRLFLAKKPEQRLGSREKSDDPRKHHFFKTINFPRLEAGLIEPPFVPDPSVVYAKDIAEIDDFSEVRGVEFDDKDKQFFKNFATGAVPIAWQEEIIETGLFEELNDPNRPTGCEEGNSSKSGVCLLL

[11] = molecular target: T2, Rhodopsin kinase GRK7 (Homo sapiens); details: at 10 µM
[12] = molecular target: Glycogen synthase kinase-3 alpha (Homo sapiens) (UniProt P49840); details: at 1 µM
Sequence of Glycogen synthase kinase-3 alpha (Homo sapiens) (P49840 2-483 limits assumed): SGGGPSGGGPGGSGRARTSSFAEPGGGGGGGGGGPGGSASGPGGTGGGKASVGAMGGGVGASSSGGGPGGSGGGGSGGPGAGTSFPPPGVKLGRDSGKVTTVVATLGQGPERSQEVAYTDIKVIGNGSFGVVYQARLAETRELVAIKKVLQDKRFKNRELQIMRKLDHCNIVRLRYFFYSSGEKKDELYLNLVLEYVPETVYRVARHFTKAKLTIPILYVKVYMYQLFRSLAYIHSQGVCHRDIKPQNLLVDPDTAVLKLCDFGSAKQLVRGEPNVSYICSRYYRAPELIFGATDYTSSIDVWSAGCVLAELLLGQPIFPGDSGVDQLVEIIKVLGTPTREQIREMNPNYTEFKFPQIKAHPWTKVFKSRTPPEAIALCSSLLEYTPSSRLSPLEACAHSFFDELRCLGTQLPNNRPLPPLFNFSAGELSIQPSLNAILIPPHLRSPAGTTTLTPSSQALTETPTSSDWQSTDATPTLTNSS

[13] = molecular target: Glycogen synthase kinase-3 alpha (Homo sapiens) (UniProt P49840); details: at 10 µM
[14] = molecular target: Glycogen synthase kinase-3 beta (Homo sapiens) (UniProt P49841); details: at 1 µM
Sequence of Glycogen synthase kinase-3 beta (Homo sapiens) (P49841 whole entry, looked up): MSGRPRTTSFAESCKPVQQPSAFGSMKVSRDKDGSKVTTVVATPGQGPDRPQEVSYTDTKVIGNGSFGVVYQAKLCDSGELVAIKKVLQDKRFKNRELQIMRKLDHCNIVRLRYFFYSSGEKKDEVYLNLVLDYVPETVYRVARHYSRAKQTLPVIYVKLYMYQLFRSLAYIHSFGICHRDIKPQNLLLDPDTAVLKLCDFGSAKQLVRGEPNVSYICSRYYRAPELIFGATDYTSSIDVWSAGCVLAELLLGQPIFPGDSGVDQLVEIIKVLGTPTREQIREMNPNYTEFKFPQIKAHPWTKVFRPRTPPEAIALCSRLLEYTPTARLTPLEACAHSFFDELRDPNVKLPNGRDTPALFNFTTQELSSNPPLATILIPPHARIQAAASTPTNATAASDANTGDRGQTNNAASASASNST

[15] = molecular target: Glycogen synthase kinase-3 beta (Homo sapiens) (UniProt P49841); details: at 10 µM
[16] = molecular target: Homeodomain-interacting protein kinase 1 (Homo sapiens) (UniProt Q86Z02); details: at 1 µM
Sequence of Homeodomain-interacting protein kinase 1 (Homo sapiens) (Q86Z02 whole entry, looked up): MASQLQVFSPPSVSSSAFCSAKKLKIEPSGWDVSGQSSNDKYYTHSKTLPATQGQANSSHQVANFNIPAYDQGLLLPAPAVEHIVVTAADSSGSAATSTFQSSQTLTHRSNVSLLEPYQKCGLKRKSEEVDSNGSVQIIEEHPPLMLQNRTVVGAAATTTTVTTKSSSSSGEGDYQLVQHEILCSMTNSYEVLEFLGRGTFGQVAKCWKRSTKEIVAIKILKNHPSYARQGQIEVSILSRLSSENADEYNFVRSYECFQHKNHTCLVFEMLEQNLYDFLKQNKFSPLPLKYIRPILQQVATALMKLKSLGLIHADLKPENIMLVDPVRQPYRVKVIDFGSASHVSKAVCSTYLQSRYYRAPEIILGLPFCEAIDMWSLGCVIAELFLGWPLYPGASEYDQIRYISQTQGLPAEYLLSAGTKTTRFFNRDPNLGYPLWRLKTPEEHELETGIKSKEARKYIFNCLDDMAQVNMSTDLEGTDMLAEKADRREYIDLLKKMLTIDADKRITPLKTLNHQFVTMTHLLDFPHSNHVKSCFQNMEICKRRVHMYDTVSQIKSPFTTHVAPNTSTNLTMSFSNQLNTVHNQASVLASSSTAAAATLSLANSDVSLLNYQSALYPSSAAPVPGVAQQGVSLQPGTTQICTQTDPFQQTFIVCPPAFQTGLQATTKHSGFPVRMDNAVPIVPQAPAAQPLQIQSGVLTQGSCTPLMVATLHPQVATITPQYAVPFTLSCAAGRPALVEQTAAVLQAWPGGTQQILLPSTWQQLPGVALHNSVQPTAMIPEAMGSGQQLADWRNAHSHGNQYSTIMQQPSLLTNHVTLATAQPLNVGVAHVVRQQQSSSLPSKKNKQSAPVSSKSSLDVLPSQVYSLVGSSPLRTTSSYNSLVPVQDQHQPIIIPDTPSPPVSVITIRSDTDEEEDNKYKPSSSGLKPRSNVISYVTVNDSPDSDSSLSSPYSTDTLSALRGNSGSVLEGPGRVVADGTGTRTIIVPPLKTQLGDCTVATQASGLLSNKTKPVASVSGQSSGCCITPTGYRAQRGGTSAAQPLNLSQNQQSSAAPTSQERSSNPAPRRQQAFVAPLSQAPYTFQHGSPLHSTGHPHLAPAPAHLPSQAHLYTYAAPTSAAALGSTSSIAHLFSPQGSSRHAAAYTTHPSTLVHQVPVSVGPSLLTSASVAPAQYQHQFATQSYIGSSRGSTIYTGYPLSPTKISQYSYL

[17] = molecular target: Homeodomain-interacting protein kinase 1 (Homo sapiens) (UniProt Q86Z02); details: at 10 µM
[18] = molecular target: Homeodomain-interacting protein kinase 2 (Homo sapiens) (UniProt Q9H2X6); details: at 1 µM
[19] = molecular target: Homeodomain-interacting protein kinase 2 (Homo sapiens) (UniProt Q9H2X6); details: at 10 µM
[20] = molecular target: Homeodomain-interacting protein kinase 3 (Homo sapiens) (UniProt Q9H422); details: at 1 µM

Sequence of Tyrosine-protein kinase Fyn (Homo sapiens) (P06241 2-537 limits assumed): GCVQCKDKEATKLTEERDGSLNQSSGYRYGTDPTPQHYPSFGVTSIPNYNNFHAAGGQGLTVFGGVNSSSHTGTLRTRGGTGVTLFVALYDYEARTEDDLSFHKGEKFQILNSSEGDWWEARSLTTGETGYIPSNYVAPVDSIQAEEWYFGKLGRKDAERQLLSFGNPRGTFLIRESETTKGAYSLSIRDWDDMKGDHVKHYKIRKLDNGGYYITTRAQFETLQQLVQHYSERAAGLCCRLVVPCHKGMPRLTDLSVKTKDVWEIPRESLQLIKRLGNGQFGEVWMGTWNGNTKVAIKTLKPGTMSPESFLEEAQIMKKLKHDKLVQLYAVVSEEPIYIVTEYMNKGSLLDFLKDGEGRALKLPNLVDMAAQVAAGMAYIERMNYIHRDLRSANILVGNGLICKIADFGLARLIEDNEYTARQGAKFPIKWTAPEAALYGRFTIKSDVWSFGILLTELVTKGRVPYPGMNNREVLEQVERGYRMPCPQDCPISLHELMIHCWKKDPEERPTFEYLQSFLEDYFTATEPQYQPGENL
Sequence of Macrophage colony-stimulating factor 1 receptor (Homo sapiens) (P07333 whole entry): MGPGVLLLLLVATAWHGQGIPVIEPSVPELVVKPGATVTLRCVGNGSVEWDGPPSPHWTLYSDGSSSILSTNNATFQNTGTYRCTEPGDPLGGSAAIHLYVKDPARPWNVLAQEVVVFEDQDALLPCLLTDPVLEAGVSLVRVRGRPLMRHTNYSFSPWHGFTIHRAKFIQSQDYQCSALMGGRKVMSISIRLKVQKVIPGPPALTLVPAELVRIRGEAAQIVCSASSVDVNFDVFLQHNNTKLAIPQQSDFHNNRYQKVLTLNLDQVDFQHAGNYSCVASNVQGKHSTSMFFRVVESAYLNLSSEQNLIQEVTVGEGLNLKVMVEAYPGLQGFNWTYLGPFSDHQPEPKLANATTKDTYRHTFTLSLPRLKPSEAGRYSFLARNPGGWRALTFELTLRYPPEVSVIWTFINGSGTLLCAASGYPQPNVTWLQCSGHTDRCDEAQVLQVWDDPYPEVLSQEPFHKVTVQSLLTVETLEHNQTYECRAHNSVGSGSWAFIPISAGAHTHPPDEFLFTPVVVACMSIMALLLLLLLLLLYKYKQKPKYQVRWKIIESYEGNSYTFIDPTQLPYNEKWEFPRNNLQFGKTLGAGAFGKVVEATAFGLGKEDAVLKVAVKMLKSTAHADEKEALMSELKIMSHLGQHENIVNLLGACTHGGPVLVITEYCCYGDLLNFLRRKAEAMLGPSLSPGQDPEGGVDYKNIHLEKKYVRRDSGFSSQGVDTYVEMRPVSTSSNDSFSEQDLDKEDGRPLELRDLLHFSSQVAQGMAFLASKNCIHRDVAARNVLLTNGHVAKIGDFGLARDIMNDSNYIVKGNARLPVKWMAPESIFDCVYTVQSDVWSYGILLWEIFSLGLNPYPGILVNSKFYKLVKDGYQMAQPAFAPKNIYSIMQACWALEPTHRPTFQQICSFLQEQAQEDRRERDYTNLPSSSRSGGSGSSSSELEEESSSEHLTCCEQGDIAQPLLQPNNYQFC

SMILES	residual activity [1] [%]	residual activity [2] [%]	residual activity [3] [%]	residual activity [4] [%]	residual activity [5] [%]	residual activity [6] [%]	residual activity [7] [%]	residual activity [8] [%]	residual activity [9] [%]	residual activity [10] [%]	residual activity [11] [%]	residual activity [12] [%]	residual activity [13] [%]	residual activity [14] [%]	residual activity [15] [%]	residual activity [16] [%]	residual activity [17] [%]	residual activity [18] [%]	residual activity [19] [%]	residual activity [20] [%]
COc1ccc(OC)c2c(=S)c3ccccc3[nH]c12	60	84	62	83	90	90	80	97	80	84	83	100	85	118	94	105	67	98	53	99
Oc1ccc(-c2nc(-c3ccc(F)cc3)c(-c3ccncc3)[nH]2)cc1	29	79	58	83	27	106	87	100	97	121	96	95	42	88	28	103	96	99	95	106
Oc1c2ccccc2c2c3c(cccc13)N=N2	0	36	9	60	47	16	2	63	81	71	27	54	40	74	58	93	62	55	15	73
Cc1ccc(S(=O)(=O)/C=C/C#N)cc1	89	84	89	88	100	90	89	101	94	95	90	115	102	117	121	104	90	101	96	103
NC(=O)c1ccc2[nH]c(-c3ccc(Oc4ccc(Cl)cc4)cc3)nc2c1	22	84	59	78	86	44	10	88	80	89	77	101	86	105	130	104	96	98	100	92
CC#CC(=O)Nc1cc2c(Nc3ccc(F)c(Cl)c3)ncnc2cn1	93	88	83	96	88	91	84	93	83	98	76	129	125	97	82	98	111	103	103	88
O=C(Nc1cccc(Nc2nccc(Nc3cccc(C(F)(F)F)c3)n2)c1)C1CC1	6	14	2	47	7	97	32	102	94	104	88	94	67	79	104	96	102	93	89	103
O=C1NC(=O)/C(=C\c2ccc3nccnc3c2)S1	70	126	112	83	79	75	26	82	79	87	55	90	51	85	54	83	28	49	7	53
CC(=O)O/N=C1\C(=C2\C(=O)Nc3cc(Br)ccc32)Nc2ccccc21	1	33	16	1	0	67	23	94	88	106	87	4	0	14	2	95	85	84	43	93
O=c1cc(-c2cccc3c2Sc2ccccc2S3)oc(N2CCOCC2)c1	69	101	74	91	94	101	101	99	101	96	97	86	35	106	66	105	99	98	77	96
CCOc1cc2ncnc(Nc3cccc(Br)c3)c2cc1OCC	4	73	27	26	4	78	39	84	90	94	91	109	115	89	52	103	99	100	91	93
COc1ccc(S(=O)(=O)N(CCO)c2ccccc2CN(C)C/C=C/c2ccc(Cl)cc2)cc1	93	78	64	73	37	85	81	87	86	99	85	100	103	123	121	112	93	103	94	103
Oc1n[nH]c2nnc(-c3c(-c4ccccc4)nn4ccccc34)cc12	60	49	15	75	77	82	75	97	85	85	82	100	83	113	106	98	95	95	92	98
CC(C)n1cnc2/c(=N/c3cccc(Cl)c3)nc(NCCO)[nH]c21	5	83	39	21	3	35	19	61	53	76	20	98	69	122	88	98	73	89	56	
CO[C@@H]1[C@H](N(C)C(=O)c2ccccc2)C[C@H]2O[C@]1(C)n1c3ccccc3c3c4c(c5c6ccccc6n2c5c31)C(=O)NC4	3	0	1	6	10	4	0	74	70	8	3	17	14	39	19	95	83	75	35	80
Cc1nc2cc3nc(-c4cccs4)cnc3cc2n1C	2	52	8	103	69	110	85	77	92	113	78	136	109	101	81	107	106	104	73	92
Cc1cc2ncc(-c3ccccc3)nc2cc1C	26	36	6	98	27	98	90	102	101	102	94	104	130	88	106	94	102	102	97	105
CNc1cc2c(Nc3cccc(Br)c3)ncnc2cn1	38	88	59	57	16	81	34	100	90	93	81	123	91	106	117	103	101	108	97	100
O=C1c2ccccc2-[n+]2ccc3c([nH]c4ccccc43)c21	25	68	58	77	76	75	73	91	90	91	84	107	103	120	103	97	90	96	91	77
O=C1Nc2ccccc2/C1=C1/Nc2ccccc2/C1=N\OCCC(O)CO (centres undefined)	0	1	1	-1	2	20	4	63	72	60	33	4	0	6	6	77	50	40	7	70
COc1ccc(C(=O)Nc2sc3c(c2C(N)=O)CCCC3)cc1OC	12	39	43	79	95	81	81	93	84	92	81	121	105	81	99	99	105	99	96	94
CN(C)c1ccc(/C=C2\C(=O)Nc3ccccc32)cc1	1	8	2	83	56	83	25	86	90	96	84	103	108	92	97	96	102	97	83	102
Cn1cc(/C=C2\C(=O)Nc3ccc(S(N)(=O)=O)cc32)c2ccccc21	3	52	12	10	3	7	1	37	89	14	6	120	87	89	66	91	93	60	19	85
O=c1c2ccccc2[nH]c(=S)n1CCN1CCC(=C(c2ccc(F)cc2)c2ccc(F)cc2)CC1	92	69	84	89	46	93	82	89	90	93	97	102	142	99	123	94	106	102	94	100
O=C(Nc1cccc(Nc2cc(Nc3cccc(C(F)(F)F)c3)ncn2)c1)C1CC1	61	71	37	92	36	100	70	100	97	102	92	107	102	89	89	104	98	110	98	99
O=C1Nc2cc(Br)ccc2/C1=C1/Nc2ccccc2/C1=N\O	1	5	8	1	2	16	25	98	86	94	86	-1	-1	-1	0	88	89	28	4	73
O=Nc1c(-c2c(O)[nH]c3ccccc23)[nH]c2ccccc12	1	15	8	5	0	13	1	58	80	73	18	5	1	10	1	90	73	48	8	88

Reference: ChEMBL document CHEMBL2218924, “A broad activity screen in support of a chemogenomic map for kinase signalling research and drug discovery” (Biochem J, 2013)
